Sampled rows, rich in hits. Any-hit rate of the full collection: about 3.7%.
RE007 growth inh: less growth of the S. pombe RE007 Vpr strain; Potency, µM (highest dose often 92.2 µM), for the others: top-dose activity change, negative = less growth, most hits filed as inhibitors; S. pombe RE007 Vpr strain, BacTiter-Glo ATP luminescence, 24 h; hit rate 0.21% among 360,000; active = well fitted falling curve with a large enough effect; inconclusive = small, poorly fitted or top-dose-only effect; inactive = no such curve, though single readings can be large or run the other way; also: nearly all actives have a fitted effect of over 50% in size
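Fission yeast RE007 carrying one integrated HIV-1 vpr copy, seeded at OD 0.01 in PMG+AL medium with 23 nL pinned compound. Grown 24 h at 30 degrees; viability read by BacTiter-Glo luminescence after 5 min.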
Sm TGR block: S. mansoni TGR enzyme inhibition. AID 485364. Potency, µM (series often up to 114 µM), inactives show at the top dose activity change, negative = inhibition, usual class: inhibitors. purified TGR, DTNB reduction, TNB absorbance 405 nm. Q962Y6. hit rate 3% among 360,000; also: nearly all actives have a fitted effect of over 60% in size
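First, TGR (20 nM dispensed) and NADPH were mixed with compound. Second, a 15 min room-temperature incubation followed. Third, further NADPH and then DTNB were added to start the reaction. Finally, TNB absorbance was monitored kinetically.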
TbPYK inhibitor: inhibitors of Trypanosoma brucei pyruvate kinase | Q57TT1 | TbPYK enzyme, Kinase-Glo Plus ATP luminescence, 45 min | Potency, µM (highest dose often 76.8 µM), for inactives: top-dose activity, negative = inhibition, actives largely listed as inhibitors | hit rate 0.12% among 410,000 | AID 624173; also: nearly all actives have a fitted effect of over 50% in size
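Enzyme and substrate buffer are dispensed first and compound is pin-transferred. ADP at 130 uM final then starts the reaction, which runs 45 min at room temperature. Detection reagent is added for 10 min before luminescence is imaged.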
FMDV inh: antivirals against foot and mouth disease virus. FMDV antiviral cell-based qHTS. Potency, µM (top dose mostly 57.9 µM), for inactives: at the highest dose activity change, negative = inhibition, usual class: inhibitors. hit rate 1.2% among 410,000. AID 1159524; calls by dose curve; tested in HEK293T cells; also: read-out not given here; nearly all actives have a fitted effect of over 45% in size
* hit, by the source's call; u = inconclusive; x = no result given; [ ] = another dose, or the depositor's remark. Unless noted, calls follow the shape of the dose curve; as a rule, active = well fitted curve in the direction sought with a large enough effect; inconclusive = small, poorly fitted or top-dose-only effect, or another doubt; inactive = no such curve, though single readings can be large; an effect the other way counts as inactive or inconclusive. % is scaled to controls: 0 for no effect and ±100 for the full control effect; potency is read from the fitted curve at half-maximal effect.

SMILES	RE007 growth inh	Sm TGR block	TbPYK inhibitor	FMDV inh
CC(C)(C)c1ccc(C2=NC(C)(C)N(CC(=O)Nc3ccc(F)c(F)c3)C2=O)cc1	x	6%	5%	-11%
CC(=O)Nc1ccc(CC(=O)Nc2ccc3c(c2)OC2(CCCC2)O3)cc1	7%	x	-11%	19%
CCC1C(=O)NCCN1Cc1ccc2c(c1)CN(Cc1ccc(OC)c(OC)c1)CCO2 (stereo not drawn)	x	x	x	-17%
OC[C@H]1O[C@H](OC/C=C/c2ccccc2)[C@H](O)[C@@H](O)[C@@H]1O	x	x	-10%	x
CC(O)(c1cccc(F)c1)c1nc(-c2cccc(C(F)(F)F)c2)cs1 (stereo not drawn)	35µM*	x	3%	-10%
Cc1ccc(-n2ncc3c(NCCC4=CCCCC4)ncnc32)cc1C	x	-3%	1%	11%
Cc1ccc(NC(=O)CC2SC(=NC3CCCCC3)NC2=O)cc1 (stereo not drawn)	-1%	50µM*	1%	-11%
CCc1ccc(NC(=O)CSc2nccn2-c2ccc(F)cc2)cc1	x	-4%	3%	9%
CCOc1ccc(CN2CCN(C3CCC3)CC2CCO)cc1 (stereo not drawn)	7%	13µM*	0%	3%
CC(C)(C)OC(=O)NCc1ccc(CNC(=O)c2nc[nH]c2C(=O)NCc2ccccc2)cc1	7%	1%	2%	u
Clc1ccccc1CN1CCN(/N=C/C=C/c2ccco2)CC1	-3%	16µM*	-7%	55%
COc1cc(/C=N/N2C(=O)CSC2=S)cc(Br)c1O	u	13µM*	-15%	-12%
CCN(CC)NC(=O)Nc1ccccc1	9%	13%	1%	-7%
Cc1ccc2c(=O)c(C(=O)c3ccc(F)cc3)cn(CC(=O)Nc3ccc4c(c3)OCCO4)c2n1	x	9%	-1%	-7%
CC(=O)c1c(C)[nH]c(C(=O)OCC(=O)Nc2ccc(C)cc2[N+](=O)[O-])c1C	1%	1%	-3%	5µM*
COc1cc(/C=N/NS(=O)(=O)c2ccc3ccccc3c2)ccc1OCc1ccc(C(=O)O)cc1	11%	0%	-5%	-36%
C/C(=N\Nc1cc(N2CCOCC2)ncn1)c1ccccc1	7%	-21%	2%	43%
CCOC(=O)c1ccc(S(=O)(=O)N2CCN(C3CCCC3)CC2)cc1	-4%	13µM*	-16%	-23%
O=C(CSc1ccc(Cl)cc1)Nc1ccccc1N1CCN(C(=O)c2ccccc2)CC1	-2%	0%	1%	13µM*
O=C(/C=C/c1ccccn1)NCC1Cc2cccc(-c3ncccn3)c2O1 (stereo not drawn)	x	x	x	-13%
COc1cccc(CNC(=O)CN2C(=O)N(c3cccc(Cl)c3)S(=O)(=O)c3ccccc32)c1OC	x	6%	1%	u
CCOc1ccc(NC(=O)Cn2sc3nc(C)cc(C)c3c2=O)cc1	-16%	0%	5.6µM*	-11%
CN(C)c1ccc(C(c2nnnn2CCOC(=O)Nc2ccc(Cl)cc2)N2CCOCC2)cc1 (stereo not drawn)	1%	25µM*	-11%	-34%
COc1ccccc1C1CN(CC(=O)N2CCC(C(O)c3ccccn3)CC2)Cc2ccccc2O1 (stereo not drawn)	x	x	x	2%
Cn1nnnc1Sc1ncnc2scc(-c3ccc(C#N)cc3)c12	x	u	3%	28µM*
SMILES	RE007 growth inh	Sm TGR block	TbPYK inhibitor	FMDV inh
COc1ccc(Nc2nc(C)cc(=O)[nH]2)c(OC)c1	2%	-16%	-5%	x
COc1ccc(S(=O)(=O)Cc2ccc(C(=O)N3CCN(Cc4ccccc4)CC3)o2)cc1	6%	u	-1%	-22%
CC(=O)c1ccc(N2C(=O)N(Cc3cc(C)ccc3C)c3ccccc3S2(=O)=O)cc1	x	9%	3%	0%
c1coc(-c2ccccc2CN2CCOc3ccc(CN4CCOCC4)cc3C2)c1	x	x	x	0%
CC(=O)c1c(C)[nH]c(C(=O)OCC(=O)NCc2ccc(Cl)cc2)c1C	0%	-4%	1%	u
O=C(N/N=C/c1ccc(N2CCOCC2)o1)c1cccc(C(F)(F)F)c1	5%	11µM*	u	-14%
COc1cc(OC)c(/C=N/n2c(C3CCCCC3)n[nH]c2=S)c(OC)c1	1%	-3%	8.9µM*	-3%
CC(C)(C)NS(=O)(=O)c1ccc(CCC(=O)NCc2ccco2)cc1	17%	35µM*	-6%	29%
O=C(O)CCc1ccc(-c2ccc(Br)cc2)n1-c1cccc(O)c1	-11%	32µM*	-3%	-2%
COc1cccc(/C=N/Nc2ccc(S(=O)(=O)O)cc2)c1O	-8%	-6%	3%	13%
CN1CCN(C(=S)c2ccc(OCC(=O)Nc3cccc(C(F)(F)F)c3)cc2)CC1	-3%	2%	-2%	20µM*
Cc1cc(C)n(CC(=O)Nc2cc(F)ccc2F)c(=O)c1C#N	x	4%	-3%	-2%
O=C(O)/C=C/C(=O)NNC(=O)c1cc(-c2ccccc2)n[nH]1	11%	40µM*	u	-15%
CNC(=O)/C(=C\c1cccc(Oc2ccccc2)c1)NC(=O)c1ccccc1	-2%	-6%	5%	41%
COc1ccccc1N1CCN(C(=O)/C=C/c2ccccc2)CC1	-6%	3%	-5%	1%
Cc1ccc(OCC(=O)Nc2ccc3nc(SCC(=O)N4CCOCC4)sc3c2)cc1	x	5%	-3%	u
COC(=O)[C@]1(CC(C)C)N[C@H](c2ccc(-c3ccc(F)cc3)c(OC)c2)[C@@H]2C(=O)N(C)C(=O)[C@@H]21	-6%	20µM*	-10%	0%
COCCN(C(=O)CCc1nnc(Cc2c[nH]c3ccccc23)o1)C(C)C	4%	20µM*	-17%	-10%
O=C(c1ccc(S(=O)(=O)Cc2ccccc2F)c([N+](=O)[O-])c1)N1CCCC1	-10%	10µM*	2%	u
COc1ccc(CNc2ncnc3c2c(-c2ccccc2)cn3-c2ccc(C)c(Cl)c2)cc1	x	-4%	-5%	-27%
Cc1c(C(=O)NCC(C)C)sc2ncnc(NCC3CCCO3)c12 (stereo not drawn)	x	x	x	0%
O=[N+]([O-])c1cc2no[n+]([O-])c2cc1N1CCCCC1	u	x	14µM*	32µM*
CC(C)(C)c1ccc(C(=O)N2CCC3(CC2)CC3C(=O)NCCc2ccccn2)cc1 (stereo not drawn)	x	x	x	26%
CCc1nnc2n1N=C(c1ccc(Cl)cc1)CS2	12%	1%	-5%	u
O=C(O)/C=C/c1ccc(S(=O)(=O)Nc2ccccc2C(=O)Nc2ccc(F)cc2)cc1	1%	45µM*	-4%	10%

Assay outcomes: PubChem, National Center for Advancing Translational Sciences (NCATS)
